Bioassay records as filed in PubChem BioAssay.
Shown are actives, neighbours in structure and some others; about 6.5% of the full set was active somewhere.
NADH enzymes: inhibitors of PK/LDH coupling enzymes, profiling panel, artefact control, biochemical, MLSMR library; 65,000 tested, 0.02% active; AID 774, 2007; IC50, µM (doses to about 10 µM), for the others: at the highest dose inhibition; coupled PK/LDH NADH assays, four targets;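 active means single-dose screening hits from any of four coupled enzyme assays that gave an IC50 when retested across doses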;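 further: the DPM-DC format reads NADH fluorescence rather than 340 nm absorbance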
MK inhibit: S. pneumoniae MK inhibitors, primary screen, biochemical, PK/LDH-coupled NADH absorbance | mevalonate kinase [Streptococcus pneumoniae D39] | purified MK, PK/LDH-coupled NADH absorbance 340 nm | inhibition, % at 10 µM | 65,000 tested, 0.48% active;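 active means ranked among the strongest by inhibition in the single 10 µM screen, a fixed top-ranked set picked for dose follow-up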
DPM-DC inhibit: S. pneumoniae DPM-DC inhibitors, primary screen, biochemical, PK/LDH-coupled NADH fluorescence; 65,000 tested, 0.49% active; purified DPM-DC; diphosphomevalonate decarboxylase (Streptococcus pneumoniae D39); calls only at 10 µM;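 active means the 320 compounds with the highest percent inhibition in the single-dose primary screen, excluding strongly autofluorescent ones, cut at about 32% in these data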;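 further: kinetic rate of NADH fluorescence loss reporting ADP formed by the decarboxylase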
PMK inhibit: S. pneumoniae PMK inhibitors, primary screen, biochemical, mevalonate pathway, pilot trial included; purified PMK, PK/LDH-coupled NADH absorbance 340 nm; 65,000 tested, 0.49% active; phosphomevalonate kinase (Streptococcus pneumoniae D39); inhibition, % at 10 µM;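 active means top-ranked compounds by inhibition in the single 10 µM screen, taking a fixed number of the strongest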;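 further: 0% = full reaction with DMSO carrier and 100% = background rate without enzyme reaction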
Abs 340nm: compound light absorbance at 340 nm, profiling panel, artefact control, biochemical, MLSMR library, data from PS, PMK, MK assays. compound absorbance at 340 nm, fold over control. fold change at 10 µM. 65,000 tested, under 10 active;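 active means at 10 µM dose, initial 340 nm absorbance at least 2 fold that of control wells; inactive means change under 2 fold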;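 further: initial absorbance extrapolated from kinetic A340 decline of NADH oxidation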
Fluor 339 460: intrinsic fluorescence of library compounds, ex339/em460 – biochemical, MLSMR library, data from DPM-DC assay, artefact control, profiling panel; AID 709, 2007; compound autofluorescence, ex339/em460 nm, NADH buffer; active compounds read high; 1 = no-compound wells, NADH background; fluorescence fold increase at 10 µM; 65,000 tested, 5.5% active;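 active means at 10 µM, mean starting fluorescence two-fold or more over control wells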;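 further: signal is the first read of a kinetic run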
Numbers without * were called inactive; i = inactive; · = no result shown; + = active, no number.

SMILES | NADH enzymes | MK inhibit | DPM-DC inhibit | PMK inhibit | Abs 340nm | Fluor 339 460
CCN(CC)S(=O)(=O)c1ccc(NC(=O)Cn2cnc3ccccc3c2=O)cc1 | 2.0% | 6.0 | i | 9.0 | 1.01 | 1.04
CCOC(=O)c1nc(N)c(C(=O)OCC)[nH]1 | 3.0% | 6.0 | · | 0.0 | 1.05 | 2.27*
CCN(CC)CCCN(Cc1cc2cc3c(cc2[nH]c1=O)OCCO3)C(=O)Nc1ccccc1 | 18.0% | 9.0 | + | 10.0 | 1.04 | 3*
COc1ccc(CC(=O)OCC(=O)NC(=O)NC2CCCCC2)cc1 | 5.0% | 7.0 | i | 17.0 | 1 | 1.06
CCc1ccc2[nH]c(=O)c(CN(CCCN3CCOCC3)C(=O)Nc3ccccc3)cc2c1 | 5.0% | 5.0 | i | 11.0 | 1.02 | 1.35
Cc1cc(C)c2c(n1)nn1c(N3CCN(c4ccccc4C)CC3)cc(C)nc21 | 7.0% | 12.0 | · | 7.0 | 1 | 2.8*
Cc1c(C(=O)NCC2CCCO2)oc2ccc3c(c12)C(=O)CC(C)(C)O3 (stereo unspecified) | 13.0% | 4.0 | i | 13.0 | 1.03 | 2.99*
CN(C(=O)c1ccno1)c1nnc(-c2ccccn2)s1 | 10.0% | 5.0 | · | 15.0 | 1.05 | 5.14*
COC(=O)Cn1cnc2c(nnn2-c2cccc(Cl)c2)c1=O | 2.0% | 0.0 | i | 5.0 | 1.02 | 1
CCOC(=O)C1=C(C)NC(=O)C(C(N)=O)C1c1ccccc1 (stereo unspecified) | 5.0% | 9.0 | i | 4.0 | 0.98 | 1.1
COc1nc(-c2ccccc2)ccc1-c1noc(-c2ccccc2F)n1 | 6.0% | 4.0 | · | 8.0 | 1.05 | 3.9*
CCOC(=O)C1CCCCN1Cc1ccc(F)c(Br)c1 (stereo unspecified) | 15.0% | 45.0* | i | 0.0 | 1.04 | 1.07
Cc1cc(-c2nc3ncccc3o2)ccc1NC(=O)CC(C)C | 3.0% | 4.0 | · | 2.0 | 1.1 | 2.2*
CCCn1c(=S)[nH]c2cc(C(=O)NCC3CCCO3)ccc2c1=O (stereo unspecified) | 4.0% | 7.0 | i | 5.0 | 1.08 | 1.07
COc1cccc(-c2nc(NCC3CCCO3)c3ccccc3n2)c1O (stereo unspecified) | 7.0% | 0.0 | i | 21.0 | 1.08 | 1.07
Cc1cn2nc(N)c3ccccc3c2n1 | 8.0% | 2.0 | · | 13.0 | 1 | 4.97*
CN(C)/C=N/c1c(C#N)cnn1-c1ccccc1 | 0.0% | 0.0 | i | 1.0 | 1.03 | 1.11
O=C(Nc1ccccc1)N(CCCN1CCOCC1)Cc1cc2cc3c(cc2[nH]c1=O)OCCO3 | 5.0% | 12.0 | · | 13.0 | 1.04 | 2.5*
CCCC(=O)N1CCN(c2ccc(NC(=O)c3cc4ccccc4o3)cc2)CC1 | 11.0% | 13.0 | i | 15.0 | 1.1 | 1.04
COCCSc1ccccc1C(=O)Nc1nncs1 | 3.0% | 4.0 | i | 9.0 | 1 | 1.03
CC(C)CNC(=O)c1c(N)n(/N=C/c2ccccn2)c2nc3ccccc3nc12 | 4.0% | 7.0 | i | 2.0 | 1.03 | 1.08
COc1ccccc1NC(=O)N1CCCC1C(=O)NC12CC3CC(CC(C3)C1)C2 (stereo unspecified) | 3.0% | 0.0 | i | 9.0 | 1.04 | 1.07
CCOc1ccc2[nH]c(C)c(CN3CCOCC3)c(=O)c2c1 | 13.0% | 7.0 | i | 16.0 | 1.11 | 1.61
COc1ccc(C)cc1NC(=O)c1cc2cc3ccc(C)cc3nc2o1 | 8.0% | 4.0 | · | 11.0 | 1.05 | 3.99*
CCOC(=O)C1CCN(C(=O)Cn2cc3c(n2)CCC(C)C3)CC1 (stereo unspecified) | 5.0% | 0.0 | i | 0.0 | 1.05 | 1.14
SMILES | NADH enzymes | MK inhibit | DPM-DC inhibit | PMK inhibit | Abs 340nm | Fluor 339 460
CC1(C(=O)N(CC(=O)NC2CCCC2)C2CCCC2)CC(=O)N=C2C=CC=CN21 (stereo unspecified) | 7.0% | 5.0 | · | 8.0 | 1 | 3.75*
COC(=O)c1ccc(-c2cc(C(=O)O)c3cc4c(cc3n2)OCCO4)cc1 | 9.0% | 3.0 | · | 15.0 | 1.17 | 4.89*
Cc1ccc(C(=O)N2CCN(C(=O)c3ccc(C)c(C)c3)C(C)C2)cc1C (stereo unspecified) | 3.0% | 5.0 | i | 7.0 | 1 | 1.07
Cc1cc(NC(=O)CSc2nnc3c(C)cc4cc5c(cc4n23)OCO5)no1 | 9.0% | 9.0 | i | 11.0 | 1.03 | 1.69
COc1ccc(C)cc1-n1nnnc1SCc1cc(=O)n2cc(C)ccc2n1 | 11.0% | 0.0 | i | 12.0 | 1.12 | 2.08*
COc1ccc(NC(=O)c2oc3ccccc3c2NC(=O)c2ccc(OC)c(OC)c2)c(OC)c1 | 7.0% | 0.0 | · | 13.0 | 1.06 | 5.05*
COc1ccc(OC)c(NC(=O)C2CCCN(S(=O)(=O)c3cccc4cccnc34)C2)c1 (stereo unspecified) | 7.0% | 3.0 | i | 10.0 | 1.05 | 1.14
O=c1[nH]c2cc3c(cc2cc1C(c1nnnn1C1CCCC1)N1CCSCC1)OCCO3 (stereo unspecified) | 17.0% | 12.0 | · | 21.0 | 1.04 | 3.22*
O=C(CNC(=O)c1cnccn1)Nc1ccc(F)c(F)c1F | 10.0% | 21.0 | i | 2.0 | 0.99 | 0.92
CCOc1cc2nc(-c3ccc(OC)c(OC)c3)nc(N3CCOCC3)c2cc1OC | 15.0% | 10.0 | i | 6.0 | 1.09 | 1.47
CCCn1nc(NC(=O)c2ccncc2)c2cc3ccccc3nc21 | 4.0% | 4.0 | i | 9.0 | 1.06 | 1.23
COc1ccc(S(=O)(=O)N(CC(=O)NCc2ccco2)C2CCCCC2)cc1OC | 1.0% | 2.0 | i | 0.0 | 1.02 | 1.09
O=C(CNC(=O)c1cccs1)NCCN1CCN(c2ccccc2F)CC1 | 5.0% | 8.0 | i | 25.0* | 0.96 | 1
Oc1cnc2ccccc2c1CN1CCOCC1 | 4.0% | 0.0 | i | 0.0 | 1 | 1.92
COc1ccc(-c2cc(C(F)(F)F)nc(SCCC(=O)N3CCN4CCCC4C3)n2)cc1 (stereo unspecified) | 16.0% | 10.0 | + | 1.0 | 1.11 | 2.33*
CC(=O)N1CCN(c2ccc(Oc3nnnn3-c3ccccc3)cc2)CC1 | 6.0% | 5.0 | i | 12.0 | 1.01 | 1
Cc1ccc2c(c1)c1c(n2CC(O)Cn2c(C)nc3ccccc32)/C(=N\O)CCC1 (stereo unspecified) | 4.0% | 5.0 | i | 7.0 | 0.99 | 1.05
CCC(C)(C)n1nnnc1C(c1cc2cc(C)cc(C)c2[nH]c1=O)N1CCCC1 (stereo unspecified) | 5.0% | 6.0 | i | 0.0 | 1.08 | 1.68
CCC(C)(C)n1nnnc1CN(Cc1cccs1)Cc1cc2cc(OC)ccc2[nH]c1=O | 7.0% | 9.0 | i | 8.0 | 1.01 | 1.68
COCCNC(=O)CSc1nc2ccc(N3CCOCC3)cc2c(=O)n1CCc1ccccc1 | 9.0% | 10.0 | · | 7.0 | 1.04 | 4.1*
